Reference: the supplement of paper PMC6555819

test system: LXRb:RXRa (NR concentration 270 nM, RXRa partner concentration 90 nM); test: PBM binding z-score (relative to random genomic background probes); higher = stronger binding; sequences stand for … in GC…GCGATTGACAGCGTAGAATGAAGG
In short: (§1)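 The probes on custom Agilent 4×180K protein-binding microarrays were double-stranded, with 34-nt variable regions bearing direct-repeat seeds, single-nucleotide variants, half-site ablations and random human genomic background sequences. Incubation lasted 1 h with ligand-free nuclear receptor dimers in PBS pH 7.4, 2% milk, 0.02% Triton X-100, 1 mM DTT, 0.2 mg/mL BSA and 0.4 mg/ml salmon testes DNA. Antibodies against each partner (one per run) detected bound dimers, and fluorescence scans were regression-normalized. Binding z-scores take the random background probes as reference.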

Sequence	PBM binding z-score
ATCTCTAGGTCACAAGTTCAGTGAAAGAGAGGAC	3.08
GGAACGAGGGCAAGTGGATAGCAGAGTTTGATGG	0.0624
TGTCAAAGTTCATAGGTAACGTAAGTATCCACAC	4.02
GCTATTAGTTGAAACGGCAACCGAATGATTCTCG	-0.237
CAAACTAGGACAAAGGTCAAAGTCGAGCCAACCA	5.58
CCTTACGGGTCCAGGTTATAGCACGGGTGGTACG	-0.566
CGAACTAGGTCATTGACTGGACAGTGAATAGTAA	1.83
TAGCCTAGATCATGCGGGCCAGTATAGTGTCGGC	-1.36
TCTGCTAGGTCAGCGATGGTCAGCTAATCTGCTA	0.271
ACAGACAGGTGATGTAGGTAACTCAGGCTATCAT	-0.28
TCTTTTAGATCAAAGGTTAAGAAAGCCGAAGCCT	2.19
TCTTGTAGATCAATAGAGGTTAAGAAGGTGCGCT	1.44
TCTGCTAGGTCAGTTGGTCACCTAACGAGCTGCC	0.685
GTATCAAGGTGAATAGGTCGTTGATGAGTAGGCG	0.689
ATCTCTAGGTAACACGTTCAGTGAAAGAGAGGAC	0.113
TTACCAAGGTGAAAGGTCGTTCATGCACGCCTTG	3.18
ACACGGAGGACAAAGGTCAGAGCTACGCCAGTGA	3.36
TCATATAGGTAAACAGGTGACAGTCCGTAAGTTA	0.84

test system: LXRb homodimer (NR concentration 270 nM); test: as above
In short: as §1

Sequence	PBM binding z-score
TCATAAAGGTAAACAGGTGAAAGTCCGTAAGTTA	-0.2
ATATGTAGGTTACATCCGGTTCATTCAGGCTATG	0.614
TCTATTAGTTGACGGGCAACCGACGAGTCCGTTT	0.493
CAGCCAAGGTCAGGGCCAGTATAGGAGGAACGTT	-0.506
CGTCCAAGGTCAGAGAGGTCAGTCAATGCCGAGT	0.441
CGTCCAAGGTCAAAAGTCAGTGAAGAGATGACGG	1.42
TAGCATAGGTCATTGGGCCAGTATAGTACGCATC	0.541
ATCGAAAGGTCGAAGGTGTGTATACCCACCCGAA	0.416
GTACCAAGGTGAATAGGTTGTTGATGAGTAGGCG	-0.172
TAGCCTAGGTCATTGCGCCAGTATAGTACGCATC	0.632
AGTCAAAGTTCACTAGTTAACGTAAGATTCAGCT	1.03
CCTAGTTGGTCAGGAGGGCACACACCGGATATGA	-0.0952
TCTTGTAGATCAGCAGGTTCAGAAAGCTGGCCAA	-0.738
TCTATTAGTTGAAGGGAAACCGACGAGTCCGTTT	0.644
ACTACCAGGCCAAGTTTGGGTCACTCAAACAAAG	0.0374
GCTAGCAGGCCATTTGGGTCACTCGATGACGGGC	-0.791
TCTAGTTGGTCAAAGGTCACACGCTCGAAATGCG	1.94
AGAATGTGGTTATACGTAGATCAGGGAAGAAAGT	-0.0614
CCTTACTGGTCACTGACAGGTTATAGCATTTGGA	0.49
TTACCAAGGTGAGCTGAGGTCCTTGATCCAACTC	-1.22

Sequence	PBM binding z-score
TCATATAGGTATAGGTGAAAGTCGAACGATATGA	-0.47
ACTAGCAGGCCAAGATTGGGTCACTCAAACAAAG	-0.861
ATCTCTAGGTCACAAGTTCAGTGAAAGAGAGGAC	2.24
GGAACGAGGGCAAGTGGATAGCAGAGTTTGATGG	-0.475
TGTCAAAGTTCATAGGTAACGTAAGTATCCACAC	1.38
GCTATTAGTTGAAACGGCAACCGAATGATTCTCG	0.111
CAAACTAGGACAAAGGTCAAAGTCGAGCCAACCA	2.61
CCTTACGGGTCCAGGTTATAGCACGGGTGGTACG	-1.29
CGAACTAGGTCATTGACTGGACAGTGAATAGTAA	-0.381
TAGCCTAGATCATGCGGGCCAGTATAGTGTCGGC	-0.772
TCTGCTAGGTCAGCGATGGTCAGCTAATCTGCTA	-0.838
ACAGACAGGTGATGTAGGTAACTCAGGCTATCAT	-0.53
TCTTTTAGATCAAAGGTTAAGAAAGCCGAAGCCT	0.802
TCTTGTAGATCAATAGAGGTTAAGAAGGTGCGCT	-0.193
TCTGCTAGGTCAGTTGGTCACCTAACGAGCTGCC	0.632
GTATCAAGGTGAATAGGTCGTTGATGAGTAGGCG	0.229
ATCTCTAGGTAACACGTTCAGTGAAAGAGAGGAC	0.898
TTACCAAGGTGAAAGGTCGTTCATGCACGCCTTG	-0.344
ACACGGAGGACAAAGGTCAGAGCTACGCCAGTGA	0.366
TCATATAGGTAAACAGGTGACAGTCCGTAAGTTA	-0.213

test system: PPARa:RXRa (NR concentration 270 nM, RXRa partner concentration 90 nM); test: as above
In short: as §1

Sequence	PBM binding z-score
TCATAAAGGTAAACAGGTGAAAGTCCGTAAGTTA	2.83
ATATGTAGGTTACATCCGGTTCATTCAGGCTATG	3.53
TCTATTAGTTGACGGGCAACCGACGAGTCCGTTT	0.565
CAGCCAAGGTCAGGGCCAGTATAGGAGGAACGTT	4.22
CGTCCAAGGTCAGAGAGGTCAGTCAATGCCGAGT	4.81
CGTCCAAGGTCAAAAGTCAGTGAAGAGATGACGG	5.14
TAGCATAGGTCATTGGGCCAGTATAGTACGCATC	5.41
ATCGAAAGGTCGAAGGTGTGTATACCCACCCGAA	4.08
GTACCAAGGTGAATAGGTTGTTGATGAGTAGGCG	1.27
TAGCCTAGGTCATTGCGCCAGTATAGTACGCATC	3.48
AGTCAAAGTTCACTAGTTAACGTAAGATTCAGCT	4.06
CCTAGTTGGTCAGGAGGGCACACACCGGATATGA	0.641
TCTTGTAGATCAGCAGGTTCAGAAAGCTGGCCAA	0.609
TCTATTAGTTGAAGGGAAACCGACGAGTCCGTTT	0.587
ACTACCAGGCCAAGTTTGGGTCACTCAAACAAAG	1.58
GCTAGCAGGCCATTTGGGTCACTCGATGACGGGC	1.25
TCTAGTTGGTCAAAGGTCACACGCTCGAAATGCG	6.6
AGAATGTGGTTATACGTAGATCAGGGAAGAAAGT	0.259
CCTTACTGGTCACTGACAGGTTATAGCATTTGGA	0.699
TTACCAAGGTGAGCTGAGGTCCTTGATCCAACTC	0.604

Sequence	PBM binding z-score
TCATATAGGTATAGGTGAAAGTCGAACGATATGA	1.42
ACTAGCAGGCCAAGATTGGGTCACTCAAACAAAG	1.33
ATCTCTAGGTCACAAGTTCAGTGAAAGAGAGGAC	4.35
GGAACGAGGGCAAGTGGATAGCAGAGTTTGATGG	1.36
TGTCAAAGTTCATAGGTAACGTAAGTATCCACAC	5.13
GCTATTAGTTGAAACGGCAACCGAATGATTCTCG	-0.33
CAAACTAGGACAAAGGTCAAAGTCGAGCCAACCA	7
CCTTACGGGTCCAGGTTATAGCACGGGTGGTACG	-0.292
CGAACTAGGTCATTGACTGGACAGTGAATAGTAA	4.74
TAGCCTAGATCATGCGGGCCAGTATAGTGTCGGC	-0.834
TCTGCTAGGTCAGCGATGGTCAGCTAATCTGCTA	1.66
ACAGACAGGTGATGTAGGTAACTCAGGCTATCAT	0.633
TCTTTTAGATCAAAGGTTAAGAAAGCCGAAGCCT	4.08
TCTTGTAGATCAATAGAGGTTAAGAAGGTGCGCT	2
TCTGCTAGGTCAGTTGGTCACCTAACGAGCTGCC	1.69
GTATCAAGGTGAATAGGTCGTTGATGAGTAGGCG	2.65
ATCTCTAGGTAACACGTTCAGTGAAAGAGAGGAC	0.511
TTACCAAGGTGAAAGGTCGTTCATGCACGCCTTG	5.32
ACACGGAGGACAAAGGTCAGAGCTACGCCAGTGA	5.18
TCATATAGGTAAACAGGTGACAGTCCGTAAGTTA	2.24
